KCNQ2 enhance: potentiators of rat KCNQ2 potassium channel; O88943; CHO-K1 KCNQ2, FluxOR thallium flux fluorescence; stronger effect = higher value; B-score at 10 µM; 310,000 compounds, 0.54% hits; AID 2239;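 active means fluorescence ratio B-score at least 3 SD of library B-scores, with initial fluorescence B-score within 3 of them, cut at about 5.3 in these data; same plate scores as AID 2156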;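 further: B-score of peak minus minimum over baseline fluorescence ratio after K+ and Tl+ stimulus; positive B-score means potentiation of KCNQ2 with more thallium influx and brighter signal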
Target sequence (O88943 whole entry, looked up): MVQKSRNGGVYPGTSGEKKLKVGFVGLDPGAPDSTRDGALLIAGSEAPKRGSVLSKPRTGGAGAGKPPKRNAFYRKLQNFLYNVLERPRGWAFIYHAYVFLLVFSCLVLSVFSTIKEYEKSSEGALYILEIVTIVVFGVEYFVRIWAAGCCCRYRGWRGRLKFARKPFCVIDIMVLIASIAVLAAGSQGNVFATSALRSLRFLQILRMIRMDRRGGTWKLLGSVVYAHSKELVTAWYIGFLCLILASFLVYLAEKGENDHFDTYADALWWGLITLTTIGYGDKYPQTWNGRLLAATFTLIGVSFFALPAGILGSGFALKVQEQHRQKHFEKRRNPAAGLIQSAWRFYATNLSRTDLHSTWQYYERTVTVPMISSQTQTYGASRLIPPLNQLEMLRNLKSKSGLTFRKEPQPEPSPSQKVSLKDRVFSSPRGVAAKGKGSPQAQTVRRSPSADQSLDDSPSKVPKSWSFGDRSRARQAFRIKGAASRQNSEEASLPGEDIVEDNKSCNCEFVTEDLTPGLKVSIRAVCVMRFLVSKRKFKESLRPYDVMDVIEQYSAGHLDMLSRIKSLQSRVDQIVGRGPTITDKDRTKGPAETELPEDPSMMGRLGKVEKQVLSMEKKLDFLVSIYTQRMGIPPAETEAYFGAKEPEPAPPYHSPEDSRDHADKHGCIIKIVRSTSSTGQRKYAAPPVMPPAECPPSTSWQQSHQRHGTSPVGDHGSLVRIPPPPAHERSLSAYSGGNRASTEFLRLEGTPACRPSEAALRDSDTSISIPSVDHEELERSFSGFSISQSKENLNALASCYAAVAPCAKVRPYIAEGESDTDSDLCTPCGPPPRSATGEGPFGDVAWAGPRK
KCNQ2 inh: blocks the rat KCNQ2 potassium channel; O88943; AID 2156; 310,000 compounds, 1.1% hits; CHO-K1 KCNQ2, FluxOR thallium flux, 20 min; stronger effect = lower value; B-score at 10 µM;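 active means fluorescence ratio B-score at most minus 3 library SDs, with starting brightness B-score within 2 library SDs, cut at about -5.5 in these data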
Kir21 confirm: confirmation of mouse Kir2.1 potassium channel inhibitors. shares compounds with KCNQ2 enhance. Kir2.1-expressing cells, FluxOR thallium flux fluorescence; stronger effect = lower value. Tl flux remaining, % of negative control (stronger effect = lower value), % at 10 µM. 2,300 compounds, 41% hits. AID 2032;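 active means Primary-screen hit whose thallium flux fell at least 3 control SD below untreated wells in both duplicates, with normal baseline fluorescence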;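 further: 0% = blank wells without stimulus and 100% = stimulated no-compound controls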
HEK293 Tl flux: parental HEK293 activity in Kir2.1 inhibitor counter-screen; shares compounds with KCNQ2 enhance; parental HEK293 cells, FluxOR thallium flux fluorescence; 0% = unstimulated blank wells; FluxOR signal as % of negative control (100 = no effect), % at 10 µM; 2,300 compounds, 19% hits;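 active means dye signal at least 3 control SD above or below untreated wells in both duplicates, raw fluorescence within 3, either direction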;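 further: percent is based on the flux ratio of peak minus minimum fluorescence over baseline F0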
Starred values were filed as active, the others as inactive; i = inactive; x = not tested or not shown. Most compounds without a hit are left out; they make up all but 1.6% or so of the library.

SMILES	KCNQ2 enhance	KCNQ2 inh	Kir21 confirm	HEK293 Tl flux
COc1ccc(C(O)P(=O)(OC(C)C)OC(C)C)cc1 (stereo not drawn)	0.08	i	x	x
COc1ccc(-[n+]2c(-c3ccccc3)cc(-c3ccccc3)cc2-c2ccccc2)cc1	-8.4	-8.4*	26%*	i
NP(=O)(OCC(F)(F)F)Oc1ccc(Cl)cc1 (stereo not drawn)	1.6	i	x	x
CC(C)CC1C(C#N)=C(N)Oc2c1c(=O)oc1ccccc21 (stereo not drawn)	x	i	x	x
C=C(CO)CC1CC(O)[C@]2(C)OC3CC4OC5C[C@]6(C)O[C@]7(C)CCC8OC9C[C@]%10(C)OC%11C(C)=CC(=O)OC%11CC%10OC9C[C@@H](C)C8OC7CC6O[C@]5(C)C/C=C\C4OC3CC2O1 (stereo partly drawn)	0.1	i	x	x
O=[N+]([O-])c1ccc(-[n+]2c(-c3ccccc3)cc(-c3ccccc3)cc2-c2ccccc2)cc1	0.04	i	x	x
Cc1ccc(C(=O)N[C@@H](C)CN2C3=NC[C@@H](Cc4ccccc4)N3C[C@H]2Cc2ccc(O)cc2)cc1Br	x	i	49%*	i
Cc1ccc(C[n+]2c(-c3ccc(C)cc3)cc(-c3ccc(C)cc3)cc2-c2ccc(C)cc2)cc1	x	i	12%*	i
O=c1cccc2n1CC1CC2CN(Cc2cccc(Cl)c2Cl)C1 (stereo not drawn)	x	i	38%*	i
CNc1cc(Cl)c2nonc2c1[N+](=O)[O-]	-9.5	-9.5*	i	54%*
CNCC(O)c1cc(OCc2ccccc2)c(OCc2ccccc2)cc1F (stereo not drawn)	x	i	40%*	72%*
CCOc1cccc(C2NCc3ccccc3-n3cccc32)c1O (stereo not drawn)	-6.8	-6.8*	x	x
CC(=O)N1N=C(c2cccnc2)OC1c1ccccc1Cl (stereo not drawn)	x	i	x	x
COc1cccc(NP(=O)(Oc2ccc(Cl)cc2)Oc2ccc(Cl)cc2)c1	x	i	x	x
COc1ccc2ccccc2c1CNCCc1ccccc1	x	i	38%*	i
CCC(C)C(=O)N[C@@H](c1ccccc1)[C@@H](O)C(=O)O[C@H]1C[C@@]2(O)[C@@H](OC(=O)c3ccccc3)C3[C@](C)(C(=O)[C@H](OC(C)=O)C(=C1C)C2(C)C)[C@@H](O)C[C@H]1OC[C@@]31OC(C)=O (stereo partly drawn)	x	i	x	x
NC(N)=N/N=C/c1ccc(N(c2ccccc2)c2ccccc2)cc1	2.4	i	i	i
COc1ccc(CNCCc2ccc3c(c2)OCO3)cc1Br	x	i	16%*	i
COc1ccc(OCC(=O)N2CCCC(N3CCN(c4ccccc4C)CC3)C2)cc1 (stereo not drawn)	x	i	x	x
COc1ccc(-n2c(/C=C/c3ccc(O)cc3)nc3ccccc3c2=O)cc1	x	i	x	x
Fc1ccc(CCNCc2ccc(Cl)c(Cl)c2)cc1	x	i	24%*	i
O=P(NS(=O)(=O)c1ccccc1)(Oc1ccccc1)Oc1ccccc1	0.11	i	x	x
COc1cc(CC(C)N)c(OC)cc1I (stereo not drawn)	0.68	i	x	x
CNCC(O)c1cccc(OC(=O)c2ccccc2C)c1 (stereo not drawn)	0.15	i	x	x
Fc1ccc(C[n+]2c(-c3ccccc3)cc(-c3ccccc3)cc2-c2ccccc2)cc1	-6.3	-6.3*	24%*	i
SMILES	KCNQ2 enhance	KCNQ2 inh	Kir21 confirm	HEK293 Tl flux
O=c1c2ccccc2nc(-c2cccs2)n1-c1ccccc1	x	i	x	x
CCOC(=O)C1=CC(=C2C(=O)N(CC)C(=S)N(CC)C2=O)c2ccccc2O1	x	i	x	x
Cc1[nH]c2ccc(OC(F)(F)F)cc2c1CCNCc1cccc([N+](=O)[O-])c1	x	i	x	x
C=CCn1c(O)c(C(CC)=NCc2ccco2)c(=O)[nH]c1=O	0.13	i	x	x
Cc1cc(OC(C)C(=O)N[C@H](C(=O)O)c2ccccc2)c2c3c(c(=O)oc2c1)CCC3 (stereo partly drawn)	x	i	x	x
Cc1ccn2nc(S(=O)(=O)Nc3c(F)cccc3F)nc2n1	0.27	i	x	x
COc1ccc(CN2CCCC(C(=O)c3sccc3C)C2)cc1O (stereo not drawn)	0.95	i	56%*	i

High-throughput results: PubChem BioAssay, Johns Hopkins Ion Channel Center
